Assay outcomes: PubChem BioAssay, National Center for Advancing Translational Sciences (NCATS)
KinaseGlo FLuc: blocks Kinase-Glo luciferase, a counter-screen artifact | 200,000 compounds, 0.28% hits | AID 1379 | Q27757 | Potency, µM (top dose mostly 38.3 µM), for the others: top-dose activity change, negative = inhibition, usual class: inhibitors | Kinase-Glo luciferase, ATP luminescence, 8 min; also: % is scaled to controls: 0 for no effect and ±100 for the full control effect; nearly all actives have a fitted effect of over 60% in size
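Compound is pinned into ATP-containing buffer (10 uM ATP, imidazole pH 7.2, 7 mM MgCl2). Kinase-Glo luciferase reagent is then added. Light output is recorded following an 8-min room-temperature incubation.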
SMN2 splice enh: SMN2 splice variant enhancement; Potency, µM (titrated, usually from 46.1 µM), for inactives: top-dose activity change, positive = activation, most hits filed as activators; HEK293 SMN2-luciferase splicing reporter, luminescence, 30-36 h; 210,000 compounds, 2.8% hits; also: % of control where 0% means no effect; nearly all actives have a fitted effect of over 55% in size
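HEK293 cells carry an SMN2 […]–luciferase reporter in which exon 7 inclusion puts luciferase in frame. Cells were plated 10-12 h before compound addition, then incubated 30-36 h at 37C. ONE-Glo luminescence was read; sodium butyrate at 4.5 mM final served as control.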
FLuc modulator: counter-screen for miR-21 project: firefly luciferase inhibitors or activators. purified FLuc, Km substrates, luminescence inhibition. AID 588342. P08659. 360,000 compounds, 6.9% hits. Potency, µM (top dose mostly 57.5 µM), for inactives: top-dose activity change, negative = inhibition, most hits filed as inhibitors;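 also: plate controls were vehicle for no effect and reference inhibitor for full effect; nearly all actives have a fitted effect of over 55% in size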
Target sequence (P08659 whole entry, looked up): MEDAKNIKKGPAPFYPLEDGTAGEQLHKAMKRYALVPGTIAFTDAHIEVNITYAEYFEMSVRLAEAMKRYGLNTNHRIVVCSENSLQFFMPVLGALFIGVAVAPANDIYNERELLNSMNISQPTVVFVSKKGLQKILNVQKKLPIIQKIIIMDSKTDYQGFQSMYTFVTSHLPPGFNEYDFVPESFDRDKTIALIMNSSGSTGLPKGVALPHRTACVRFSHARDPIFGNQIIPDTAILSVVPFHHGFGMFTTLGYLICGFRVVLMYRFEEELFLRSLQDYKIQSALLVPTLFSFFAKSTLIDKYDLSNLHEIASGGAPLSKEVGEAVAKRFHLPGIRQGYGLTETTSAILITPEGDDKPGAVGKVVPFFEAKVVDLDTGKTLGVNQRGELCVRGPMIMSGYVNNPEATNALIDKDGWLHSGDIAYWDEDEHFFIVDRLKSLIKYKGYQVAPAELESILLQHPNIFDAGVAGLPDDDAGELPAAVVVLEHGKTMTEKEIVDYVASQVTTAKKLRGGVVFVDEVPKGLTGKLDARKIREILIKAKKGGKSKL
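Purified P. pyralis luciferase (10nM final) with 10uM D-luciferin and 10uM ATP (Km levels) in 50mM Tris acetate pH 7.5, 10mM Mg acetate, 0.01% Tween-20, 0.05% BSA; qHTS 6-point titration, ~60 µM downward; luminescence read.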
ELG1 genotoxic: induces genotoxicity in HEK293T cells with luciferase-tagged ELG1; 330,000 compounds, 1.3% hits; HEK293T ELG1-luciferase reporter, luminescence, 16 h; Potency, µM (doses to about 46 µM), for the others: top-dose activity change, positive = activation, hits mostly activators; also: % of control where 0% means no effect; nearly all actives have a fitted effect of over 60% in size
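Genotoxic stress is detected as increased luminescence from luciferase-tagged ELG1 in HEK293T cells, measured with ONE-Glo after a 16 hr treatment at 37 °C.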
NPC1 prom act: activators of NPC1 promoter; AID 485313; Huh7 NPC1 promoter luciferase reporter, 24 h; Potency, µM (top dose mostly 9.22 µM), for inactives: at the highest dose activation, most hits filed as activators; 320,000 compounds, 2.4% hits; also: % of control where 0% means no effect; nearly all actives have a fitted effect of over 60% in size
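Luminescence read-out of NPC1 promoter-driven luciferase in stably transfected Huh7 cells; compounds delivered in DMSO and left 24 h at 37C, 5% CO2, qHTS titration format.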
Rab9 prom act: activators of Rab9 promoter; Huh7 Rab9 promoter-luciferase reporter, luminescence, 24 h; Potency, µM (highest dose often 9.22 µM), for the others: at the top dose activation, negative = inhibition, actives largely listed as activators; 320,000 compounds, 2.8% hits; also: % of control where 0% means no effect; nearly all actives have a fitted effect of over 60% in size
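Luciferase signal after 10 min detection reagent at ambient indicates Rab9 promoter upregulation; stably transfected Huh7 cells were treated 24 h with compound in DMSO at 37 °C, 5% CO2.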
* hit, by the source's call. This is a sample that favours compounds with a hit; in the whole collection about 7.5% have one here. Calls follow the shape of the dose curve; as a rule, active = well fitted curve in the direction sought with a large enough effect; inconclusive = small, poorly fitted or top-dose-only effect, or another doubt; inactive = no such curve, though single readings can be large; an effect the other way counts as inactive or inconclusive. Potency is read from the fitted curve at half-maximal effect.

What do the screens show for `O=C(CC1S/C(=N/N=C/c2ccco2)NC1=O)Nc1ccccc1` (stereo unspecified)?
KinaseGlo FLuc: 2%; SMN2 splice enh: 8%; FLuc modulator: -2%; ELG1 genotoxic: -8%; NPC1 prom act: -2%; Rab9 prom act: -9%

What do the screens show for `CCc1cc2c(=O)c(-c3nc4ccccc4n3C)coc2c(CN2CCCCC2C)c1O` (stereo unspecified)?
FLuc modulator: 1%; ELG1 genotoxic: -7%; NPC1 prom act: -1%; Rab9 prom act: -4%

Results for CCC1CN(C(=O)Nc2cc(C)ccc2OC)c2cc(Cl)ccc2O1 (stereo unspecified) ?
FLuc modulator: -17%

How did COc1ccccc1C(=O)Nc1ccc(-c2nnn(CC(=O)N3CCN(C(=O)c4ccco4)CC3)n2)cc1 do in these assays?
KinaseGlo FLuc: 2%; SMN2 splice enh: -36%; FLuc modulator: 17µM*; ELG1 genotoxic: -11%; NPC1 prom act: -2%; Rab9 prom act: 11%

What do the screens show for `CCOc1ccccc1NCc1cc(=O)oc2cc(C)ccc12`?
FLuc modulator: inconclusive; ELG1 genotoxic: 2%; NPC1 prom act: -1%; Rab9 prom act: -1%

What do the screens show for `CC12CCC(C/C1=N/O)C2(C)CBr` (stereo unspecified)?
FLuc modulator: -2%; ELG1 genotoxic: -3%; NPC1 prom act: -2%; Rab9 prom act: -4%

How did CCOc1ccccc1/C=C/c1cc(C(=O)O)c2ccccc2n1 do in these assays?
FLuc modulator: 13µM*; ELG1 genotoxic: 10%; NPC1 prom act: 22%; Rab9 prom act: 14%

What do the screens show for `CC(C)(C)c1ccc(C(=O)NCC(=O)NCC(C)(C)N2CCOCC2)cc1`?
FLuc modulator: -4%; ELG1 genotoxic: -1%; NPC1 prom act: -4%; Rab9 prom act: -6%

Results for Cc1ccccc1CN1CCC(n2nccc2NC(=O)c2ccc3c(c2)OCO3)CC1 ?
FLuc modulator: 19µM*; ELG1 genotoxic: inconclusive; NPC1 prom act: inconclusive; Rab9 prom act: 21%

Results for O=C(Cn1nc(N2CCN(c3ccccc3)CC2)ccc1=O)NCc1cccc(Cl)c1 ?
FLuc modulator: -7%

How did CCSc1nnc(-c2ccc(OC)cc2)o1 do in these assays?
KinaseGlo FLuc: -13%; SMN2 splice enh: 11µM*; FLuc modulator: 7.6µM*; ELG1 genotoxic: 7.1µM*; NPC1 prom act: 2.8µM*; Rab9 prom act: 2.8µM*

What do the screens show for `Cc1ccc(-n2c(=O)c3c4c(sc3n(Cc3ccccc3C)c2=O)CCC4)cc1C`?
SMN2 splice enh: 2%; FLuc modulator: -3%

What do the screens show for `COc1ccc(Nc2cc(Nc3cc(OC)c(OC)c(OC)c3)ncn2)cc1`?
FLuc modulator: inconclusive; ELG1 genotoxic: inconclusive; NPC1 prom act: 0%; Rab9 prom act: 0%

Results for O=C(OCC(=O)N(C1CCCCC1)C1CCCCC1)c1ccc(O)cc1 ?
FLuc modulator: 4%; ELG1 genotoxic: -2%; NPC1 prom act: -2%; Rab9 prom act: 3%

Results for CC(=O)NC(=S)Nc1sc2c(c1C(N)=O)CCC(C)C2 (stereo unspecified) ?
KinaseGlo FLuc: -1%; FLuc modulator: 9.5µM*; ELG1 genotoxic: inconclusive; NPC1 prom act: 2.8µM*; Rab9 prom act: 1.6µM*

How did COC(=O)c1cc2c(C)nn(-c3ccccc3)c2s1 do in these assays?
KinaseGlo FLuc: 0%; SMN2 splice enh: 15%; FLuc modulator: -18%; ELG1 genotoxic: 13%; NPC1 prom act: 29%; Rab9 prom act: 6%

What do the screens show for `CN(C)S(=O)(=O)N1CCc2ccc(NC(=O)c3ccccc3Cl)cc2C1`?
FLuc modulator: 11µM*; ELG1 genotoxic: 4%; NPC1 prom act: 15%; Rab9 prom act: 17%

Results for CCN1CCN(C(c2ccc(F)cc2)c2sc3nc(-c4ccco4)nn3c2O)CC1 (stereo unspecified) ?
FLuc modulator: 4%
